Shown are actives, neighbours in structure and some others; about 2.3% of the full set was active somewhere.
Pol iota inh – inhibitors of human DNA polymerase iota | Potency, µM (series often up to 115 µM), for the others: top-dose activity, negative = inhibition, actives largely listed as inhibitors | 1% of 390,000 active | Q9UNA4 | Pol iota fluorescent replication assay, 10 min
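Fluorescent replication assay read twice, at 0 min and 10 min after adding 50 nM (final) substrate. Enzyme (10 nM) and compounds were first incubated 15 min at room temperature; enzyme-free buffer wells were negative controls.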
POLH inh – blocks human DNA polymerase eta activity | Q9Y253 | recombinant Pol eta, fluorescent DNA replication assay | Potency, µM (series often up to 114 µM), without a hit: at the highest dose activity change, negative = inhibition, hits mostly inhibitors | 1.2% of 390,000 active; further: on the % scale 0 is the no-effect control and ±100 the full control effect
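Pol eta at 10 nM preincubated with compounds 15 min at room temperature; reaction started with fluorescent substrate (50 nM final) and read kinetically at 0 and 10 min.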
Pol kappa inh – inhibitors of human DNA polymerase kappa; Q9UBT6; Potency, µM (doses to about 107 µM), inactives show at the highest dose activity, negative = inhibition, actives largely listed as inhibitors; purified Pol kappa, fluorescent DNA synthesis assay, 10 min; AID 588579; 0.53% of 400,000 active; further: on the % scale 0 is the no-effect control and ±100 the full control effect
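10 nM Pol kappa was preincubated with compounds for 15 min at room temperature. Reaction started with 50 nM (final) substrate. Fluorescence read kinetically at 0 and 10 min.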
Pol beta inh – inhibitors of human DNA polymerase beta | P06746 | Pol beta primer extension/strand displacement, fluorescence kinetic | Potency, µM (doses to about 114 µM), for inactives: at the top dose activity change, negative = inhibition, most hits filed as inhibitors | 1.3% of 340,000 active | AID 485314; further: on the % scale 0 is the no-effect control and ±100 the full control effect
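Homogeneous kinetic assay of primer extension and strand displacement by 10 nM Pol beta, preincubated 15 min at room temperature with compound before 50 nM substrate (final) was added. Read at 0 and 10 min; four-parameter Hill fit.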
WRN inhibitor – inhibitors of human WRN helicase | Q14191 | WRN helicase unwinding, fluorescent forked duplex, kinetic | Potency, µM (highest dose often 114 µM), inactives show at the highest dose activity change, negative = inhibition, hits mostly inhibitors | 0.46% of 360,000 active | AID 651768; further: on the % scale 0 is the no-effect control and ±100 the full control effect; nearly all actives have a fitted effect of over 55% in size
Target sequence (Q14191 whole entry, looked up): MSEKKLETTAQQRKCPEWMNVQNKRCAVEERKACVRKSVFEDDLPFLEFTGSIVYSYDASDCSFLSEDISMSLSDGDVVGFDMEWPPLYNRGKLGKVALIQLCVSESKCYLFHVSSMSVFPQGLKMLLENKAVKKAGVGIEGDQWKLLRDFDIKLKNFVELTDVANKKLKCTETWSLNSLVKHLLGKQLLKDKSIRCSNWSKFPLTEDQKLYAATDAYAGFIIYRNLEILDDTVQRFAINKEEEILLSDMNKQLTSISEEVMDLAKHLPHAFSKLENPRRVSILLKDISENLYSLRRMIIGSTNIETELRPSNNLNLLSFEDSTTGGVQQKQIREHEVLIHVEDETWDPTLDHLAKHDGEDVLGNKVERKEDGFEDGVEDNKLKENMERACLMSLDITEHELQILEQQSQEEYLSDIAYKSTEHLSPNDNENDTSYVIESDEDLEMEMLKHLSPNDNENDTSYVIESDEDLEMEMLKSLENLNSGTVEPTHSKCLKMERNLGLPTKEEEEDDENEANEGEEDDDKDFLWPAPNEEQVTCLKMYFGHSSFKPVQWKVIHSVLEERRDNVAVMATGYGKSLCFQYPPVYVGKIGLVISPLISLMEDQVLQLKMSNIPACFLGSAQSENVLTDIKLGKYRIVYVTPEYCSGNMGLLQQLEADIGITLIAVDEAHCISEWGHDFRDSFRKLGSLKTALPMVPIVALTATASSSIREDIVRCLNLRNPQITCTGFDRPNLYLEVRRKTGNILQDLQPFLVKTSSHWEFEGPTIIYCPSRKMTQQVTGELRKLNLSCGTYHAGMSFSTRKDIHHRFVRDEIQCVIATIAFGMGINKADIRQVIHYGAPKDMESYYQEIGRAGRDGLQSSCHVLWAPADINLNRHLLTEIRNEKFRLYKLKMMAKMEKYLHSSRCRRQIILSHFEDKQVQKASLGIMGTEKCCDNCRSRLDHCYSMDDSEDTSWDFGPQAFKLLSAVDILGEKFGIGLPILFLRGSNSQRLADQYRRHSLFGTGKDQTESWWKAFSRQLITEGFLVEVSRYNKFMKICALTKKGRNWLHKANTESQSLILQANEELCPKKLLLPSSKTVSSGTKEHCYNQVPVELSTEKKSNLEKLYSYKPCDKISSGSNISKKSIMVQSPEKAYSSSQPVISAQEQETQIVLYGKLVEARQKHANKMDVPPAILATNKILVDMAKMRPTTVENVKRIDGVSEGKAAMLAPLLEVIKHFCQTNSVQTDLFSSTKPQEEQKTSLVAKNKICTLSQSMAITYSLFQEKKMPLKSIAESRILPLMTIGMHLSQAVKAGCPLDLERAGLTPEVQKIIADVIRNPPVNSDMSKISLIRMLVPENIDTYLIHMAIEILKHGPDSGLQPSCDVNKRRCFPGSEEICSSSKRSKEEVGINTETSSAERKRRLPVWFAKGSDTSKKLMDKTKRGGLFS
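Screening of the MLSMR collection measured strand separation of a quenched forked DNA duplex (100 nM) by 20 nM WRN with 2 mM ATP, all final. Compounds were preincubated with enzyme 15 min at room temperature.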
Starred values were filed as active, the others as inactive; [ ] = another dose, or the depositor's remark. The call rests on the fitted dose curve; in most records, active means well fitted curve in the direction sought with a large enough effect; inconclusive means small, poorly fitted or top-dose-only effect, or another doubt; inactive means no such curve, though single readings can be large; an effect the other way counts as inactive or inconclusive. Potency means the concentration at half of the fitted maximal effect.

Results for COc1cc(NC(=O)CSc2nc3nc(C)c(Cc4ccccc4)c(C)n3n2)cc(OC)c1OC ?
Pol iota inh: 16.8%; POLH inh: -18.8%; Pol kappa inh: -9.0%[60.1 µM]; Pol beta inh: 23.5%

What do the screens show for `O=S(=O)(N=C1C=CC(=NS(=O)(=O)c2ccccc2)c2ccccc21)c1ccccc1`?
POLH inh: 50.1µM*; WRN inhibitor: 6.5%

What do the screens show for `Cc1ccc(C(=O)Nc2nnc(S(=O)(=O)N3CCN(c4ccc(F)cc4)CC3)s2)cc1`?
Pol iota inh: -9.0%; POLH inh: -14.0%; Pol kappa inh: 1.0%; Pol beta inh: 8.6%; WRN inhibitor: -0.7%

What do the screens show for `CCC(C)/C=C/C1=CC2=C(Cl)C(=O)C3(C)OC(=O)C(C(=O)C(C)C(C)O)C3C2=CO1` (stereo unspecified)?
Pol iota inh: inconclusive; POLH inh: inconclusive; Pol kappa inh: 79.4µM*; Pol beta inh: 22.4µM*; WRN inhibitor: -6.2%[11.6 µM]

Results for O=C(C=Cc1ccccc1)CC(c1ccccc1)N1CCOCC1 (stereo unspecified) ?
Pol iota inh: 20µM*; POLH inh: inconclusive; Pol kappa inh: -9.2%; WRN inhibitor: -10.0%[11.6 µM]

What do the screens show for `O=C(/N=C1\NC(=O)C(F)(C(F)(F)F)S1)NC1CCCCC1` (stereo unspecified)?
Pol iota inh: inconclusive; POLH inh: 5.9%; Pol kappa inh: -7.9%; Pol beta inh: -28.8%; WRN inhibitor: 50.1µM*

How did Cc1ccc(-c2nn(-c3ccccc3)cc2C(=O)O)o1 do in these assays?
Pol beta inh: 15.8µM*

Results for CC(=O)C1=C(c2ccccc2)NC(=S)NC1c1ccc(O)c(O)c1 (stereo unspecified) ?
Pol iota inh: 17.8µM*; POLH inh: inconclusive; Pol kappa inh: -49.3%; Pol beta inh: 3.98µM*; WRN inhibitor: -4.3%[11.6 µM]

Results for CC(=O)c1sc2nc(-c3ccco3)ccc2c1N ?
Pol iota inh: 5.01µM*; POLH inh: 28.2µM*; Pol kappa inh: 79.4µM*; Pol beta inh: 12.6µM*; WRN inhibitor: inconclusive

What do the screens show for `COc1ccc(CCNC(=O)c2ccc3nc(-c4ccco4)c(-c4ccco4)nc3c2)cc1OC`?
Pol iota inh: 12.6µM*; POLH inh: 79.4µM*; Pol kappa inh: 44.7µM*; Pol beta inh: 35.5µM*; WRN inhibitor: 35.5µM*

How did CNc1ccc(C=O)cc1Br do in these assays?
Pol iota inh: 17.7%; Pol kappa inh: -21.8%

What do the screens show for `Cc1nn(-c2ccccn2)c2c1-c1nc(N)ncc1CC2`?
Pol iota inh: 14.3%; POLH inh: -0.8%; Pol kappa inh: 4.9%; Pol beta inh: -18.4%; WRN inhibitor: 4.5%

How did CCN(CC)CCNC(=O)Nc1ccc2c(c1)N(Cc1ccccc1)C(=O)c1ccccc1S2 do in these assays?
Pol iota inh: -4.7%; Pol kappa inh: -9.4%; Pol beta inh: 8.6%

How did O=C(COC(=O)c1n[nH]c2ccccc12)NC(=O)NC12CC3CC(CC(C3)C1)C2 do in these assays?
Pol iota inh: -45.2%; POLH inh: inconclusive; Pol kappa inh: -7.9%; Pol beta inh: 35.5µM*; WRN inhibitor: -10.5%

What do the screens show for `O=C(COC(=O)CCN1C(=O)/C(=C\C=C\c2ccccc2)SC1=S)Nc1cc(F)ccc1F`?
Pol iota inh: 25.1µM*; POLH inh: 31.6µM*; Pol kappa inh: inconclusive; Pol beta inh: inconclusive; WRN inhibitor: -35.9%[57.1 µM]

How did CC(C)(C)c1nnc(N/N=C/c2cc(Br)ccc2O)n(N)c1=O do in these assays?
Pol iota inh: 9.5%; POLH inh: -16.2%; Pol kappa inh: -8.6%; Pol beta inh: -14.4%; WRN inhibitor: -13.4%

Results for NC(=S)N/N=C/c1ccccc1O ?
Pol iota inh: -9.3%; POLH inh: -3.5%; Pol kappa inh: -2.0%; Pol beta inh: -7.3%; WRN inhibitor: -0.6%

Assay outcomes from PubChem.
